PubChem BioAssay AID2685 (National Center for Advancing Translational Sciences (NCATS), 2010)
About 2,100 (0.66%) of roughly 320,000 compounds were called active. Inconclusive results (about 53%) are left out. The sample holds actives, similar compounds and a random draw of the others, so the mix is not that of the screen. Calls follow the shape of the dose curve; as a rule, active = well fitted inhibition curve with a large enough effect in the signal ratio, with a control signal flat (not every such curve was filed as active); inconclusive = small, poorly fitted or top-dose-only effect, or effect the other way, or a change in a side signal; inactive = flat fitted curve, though single readings scatter; the % refers to the signal ratio.

Experiment: qHTS Assay for Lipid Storage Modulators in Drosophila S3 Cells;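 as to cell number change: cells counted by Cell Tracker Red CMTPX staining in the red channel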
Settings: BODIPY lipid droplet fluorescence, 18-24 h, cells fed with added oleic acid; cell number change: measured here: cell count max response; series mostly up to 46.1 µM
Summary of the method: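 Drosophila S3 cells loaded with oleic acid (400 uM, as added) and compounds at several concentrations; lipid droplets imaged by 488-nm laser-scanning cytometry, 500–530 nm intensity and object ratio to cell channel. Percent activity normalized to 20 uM Triacsin C.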
Potency is read from the fitted curve at half-maximal effect.

SMILES	Potency	cell number change [%]
CCN1CCN(C(CNS(=O)(=O)c2ccc(Br)cc2)c2cccnc2)CC1 (stereo not given)	inactive	-9.83
Cc1csc(NC(=O)CSc2nc(C(C)C)nc3ccccc23)n1	7.31 µM (active)	6.52
COCCCNC(=O)c1c(-c2ccccc2)noc1C	inactive	19.6
CCOC(=O)c1ccc(NS(=O)(=O)c2c(C)[nH]c(C)c2C(=O)N2CCCCC2)cc1	inactive	
CC(=O)Nc1ccc(S(=O)(=O)NNC(=O)CCC(=O)Nc2cc(C)ccc2C)cc1	2.31 µM (active)	1.21
Cc1ccc(C)c(N(CC(=O)NC2CCCCC2)C(=O)c2snc(C(N)=O)c2N)c1	inactive	-26.2
O=S(=O)(NCc1ccccn1)C(F)(F)F	inactive	15.5
NC(=O)CSc1nccn1Cc1ccccc1	inactive	-3.05
O=C(COC(=O)C1CC1)NCc1ccccc1	inactive	
Cc1cc(C(=O)CCC(=O)Nc2ncccc2O)c(C)s1	inactive	23.7
CCCN(CCC)CCCNC(=O)C1CCC(CNS(=O)(=O)c2cccc3nsnc23)CC1 (stereo not given)	inactive	-15
CCc1ccc(CNC(=O)CCCn2c(=O)c3cccn3c3cccnc32)cc1	inactive	
CCOC(=O)C1(CC2CC2)CCN(C(=O)c2cc(C3CC3)nc3ccccc23)CC1	25.9 µM (active)	-20.4
Cc1ccc(C(=O)Nc2ccccc2C(=O)NC(Cc2c[nH]c3ccccc23)C(=O)O)cc1 (stereo not given)	inactive	14.2
Cc1ccc(-n2c3c(c(=O)[nH]c2=O)C(C(F)(F)F)(C(F)(F)F)NC(=O)N3)cc1	inactive	7.3
O=C(CSc1nnc(Cn2c(=O)sc3ccccc32)n1-c1ccccc1)N1CCCC1	inactive	-5.75
CCOC(=O)C1(C)NC(c2ccc(O)cc2)C2C(=O)N(c3ccccc3)C(=O)C21 (stereo not given)	20.6 µM (active)	13.7
NC(=O)c1nsc(C(=O)N(CC(=O)NC2CCCCC2)Cc2ccc(F)cc2)c1N	inactive	
CC(C)Oc1cccc(C(=O)C2CCCN(C(=O)c3ccc4c(c3)OCO4)C2)c1 (stereo not given)	inactive	-14.4

SMILES	Potency	cell number change [%]
N#CCN1CCC/C1=C\[N+](=O)[O-]	inactive	11.9
CCOc1ccc(C(C)NC(=O)c2cc(=O)[nH]c3ccccc23)cc1OCC (stereo not given)	0.0021 µM (active)	6.31
CC(=O)c1ccc(OCc2cc(C(=O)N(C)Cc3cc(C)no3)no2)cc1	inactive	-2.95
COc1ccc(S(=O)(=O)N2CCCC(C(=O)N3CCCCCC3)C2)cc1 (stereo not given)	inactive	
CCN(C(=O)c1ccc(NC(C)=O)cc1)c1ccccc1	inactive	-17
CCOc1ccc(-n2cc(-c3ccccc3)c3c(SC(C)C(=O)OC)ncnc32)cc1 (stereo not given)	inactive	-20.7
Cc1ccc2[nH]c(=O)c(CN(C)C(=O)c3cccs3)cc2c1	inactive	-11.8
Cc1ccc(-n2nc3c(=O)n(CC(=O)NCCCc4ccccc4)nc(C)c3c2C)cc1	18.4 µM (active)	21
COc1cccc(-c2cc(C(=O)Nc3cccnc3)c3ccccc3n2)c1	8.2 µM (active)	
CCOc1ccc(NC(=O)CN(C)C(=O)COc2cccc3c2OC(C)(C)C3)cc1OCC	inactive	-24.3
Cc1nc2oc3ccc(F)cc3c(=O)c2cc1C(=O)O	inactive	9.45
O=C(CN1C(=O)S/C(=C\c2ccccc2F)C1=O)NC1C=CS(=O)(=O)C1 (stereo not given)	inactive	-3.44
COc1cccc(/C=N/NC(N)=S)c1OCc1cccc(Cl)c1	8.2 µM (active)	0.0836
Cc1ccc(OCC(=O)NCCCNC(=O)c2ccncc2)cc1	inactive	0.901
COc1ccc(N=C2NC(=O)/C(=C/c3ccco3)S2)cc1	inactive	15.8
COc1ccc(C(C(=O)NCCC(C)C)N(CCO)C(=O)c2snc(C(N)=O)c2N)cc1 (stereo not given)	inactive	-7.09
CC1CCN(S(=O)(=O)c2ccc3c(c2)N(CC(=O)NCCN2C(C)CCCC2C)C(=O)CS3)CC1 (stereo not given)	inactive	
O=C(Nc1ccc(F)cc1)C(c1ccccc1)N1CCN(C(=O)c2ccco2)CC1 (stereo not given)	inactive	
Cc1nc(N)nc(Nc2ccc(Cl)cc2)c1Br	inactive	17.2

SMILES	Potency	cell number change [%]
COc1ccc(Nc2c3c(nc4ccc(C)cc24)CCC3)cc1	20.6 µM (active)	0.901
CCN(C(=O)COC(=O)COc1ccc2c(C)cc(=O)oc2c1)C1CCS(=O)(=O)C1 (stereo not given)	0.0461 µM (active)	-49.7
Cn1cc(/C=C/C(=O)N2CCCC(C(=O)c3cccc4ccccc34)C2)cn1 (stereo not given)	inactive	8.66
Cn1ncc2c(Nc3cccc([N+](=O)[O-])c3)ncnc21	inactive	-17
CCOC(=O)Nc1ccc(S(=O)(=O)N2CCC(C)CC2)cc1	inactive	5.9
O=C(CCc1nnc2n(Cc3ccc(Cl)cc3)c(=O)c3ccccc3n12)NCCCN1CCOCC1	inactive	
Cn1ncc(N=Cc2ccccc2[N+](=O)[O-])c1C(N)=O	inactive	-4.8
Cc1cc2oc(=O)cc(CNc3ccccc3F)c2cc1O	inactive	-14.4
O=C(CN1CCN(Cc2ccccc2Cl)CC1)N/N=C/C=C\c1ccccc1[N+](=O)[O-]	inactive	0.435
Cc1ccc(COc2cccc(/C=N/NC(=O)c3nnn(-c4nonc4N)c3C)c2)cc1	20.6 µM (active)	50
CCC(C)(C)n1nnnc1C(c1cccc(C#N)c1)N1CCN(c2cccc(C)c2C)CC1 (stereo not given)	inactive	0.845
CS(=O)(=O)N(CC(=O)Nc1cccc([N+](=O)[O-])c1)c1cccc(F)c1	inactive	-2.63
CCCOC(=O)Cn1c(=O)c2cc3c(=O)n(CC(=O)OCCC)c(=O)c3cc2c1=O	inactive	-10.2
S=C1NCCOCCNC(=S)NCCOCCOCCN1	inactive	28
CNC(=O)/C(C#N)=C\c1ccc(CNS(=O)(=O)c2ccc(Cl)cc2)o1	inactive	-11.3
Cc1cc(=O)oc2cc(OCC(=O)NCCCN3CCCC3=O)c(Cl)cc12	inactive	-17.4
O=C(NN=C1CCCC1)c1ccccc1[N+](=O)[O-]	inactive	7.42
O=S(=O)(Nc1ccc(Cl)cn1)c1ccccc1	inactive	14.4
CCc1ccc(NC(=O)c2sc3nc4n(c(=O)c3c2C)CCC4)cc1	2.31 µM (active)	-24
